# From PubChem
# This is a sample that favours compounds with a hit; in the whole collection about 3.6% have one here.
# BoNT F protease = BoNT F light chain protease inhibition | Multiplex microsphere protease cleavage assay, flow cytometry | inhibition, % at 10 µM | 0.22% of 360,000 active | AID 588497; in the data active = inhibition above about 35%, passing the limit was not always enough; inconclusive = no clear call, values can overlap the other calls
# SARS 3CLpro inh = SARS-CoV 3CLpro protease inhibition | P0C6X7 | inhibition, % at 6 µM | AID 1706 | 0.14% of 290,000 active | recombinant SARS-CoV 3CLpro, quenched FRET peptide cleavage; in the data active = inhibition above about 12%
# BJeLR lethal = kills HRASV12-expressing BJeLR cells; inhibition, % (no concentration beside the values); BJeLR (HRASV12) viability, CellTiter-Glo ATP luminescence, 48 h; AID 1554; 0.17% of 300,000 active; in the data active = inhibition above about 50%; inconclusive = no clear call, values can overlap the other calls
# Anthrax LF inh2 = inhibitors of Bacillus anthracis lethal factor protease; 0.12% of 360,000 active; inhibition, % at 10 µM; AID 588501; multiplex microsphere protease cleavage assay, LF; P15917
# Target sequence (P15917 whole entry, looked up): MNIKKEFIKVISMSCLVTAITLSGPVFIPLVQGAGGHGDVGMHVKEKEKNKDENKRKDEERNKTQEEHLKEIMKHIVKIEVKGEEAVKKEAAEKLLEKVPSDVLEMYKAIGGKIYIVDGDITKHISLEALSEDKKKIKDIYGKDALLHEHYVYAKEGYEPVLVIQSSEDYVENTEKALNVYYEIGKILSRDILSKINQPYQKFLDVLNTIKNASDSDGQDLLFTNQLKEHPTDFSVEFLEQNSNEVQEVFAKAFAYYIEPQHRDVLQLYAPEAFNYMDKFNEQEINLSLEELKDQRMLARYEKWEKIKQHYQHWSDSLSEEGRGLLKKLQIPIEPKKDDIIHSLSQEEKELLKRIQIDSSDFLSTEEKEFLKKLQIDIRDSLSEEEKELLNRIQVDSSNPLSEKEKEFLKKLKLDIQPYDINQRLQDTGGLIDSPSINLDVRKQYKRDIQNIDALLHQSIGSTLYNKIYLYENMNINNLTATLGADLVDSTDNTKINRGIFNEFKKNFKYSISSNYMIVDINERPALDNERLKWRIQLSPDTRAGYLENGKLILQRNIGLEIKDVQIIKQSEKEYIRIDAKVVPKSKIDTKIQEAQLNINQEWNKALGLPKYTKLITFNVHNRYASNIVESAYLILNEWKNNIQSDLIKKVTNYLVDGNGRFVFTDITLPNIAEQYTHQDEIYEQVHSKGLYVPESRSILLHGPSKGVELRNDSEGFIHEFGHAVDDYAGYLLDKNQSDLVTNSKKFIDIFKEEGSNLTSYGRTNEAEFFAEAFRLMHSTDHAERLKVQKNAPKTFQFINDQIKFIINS
# Autofluor counter = compound fluorescence in toxin protease inhibitor counterscreen. fluorescence intensity (test concentration not listed). 3.1% of 360,000 active. compound autofluorescence counterscreen, microsphere flow cytometry; stronger effect = higher value; in the data active = fluorescence intensity above about 16000; inconclusive = no clear call, values can overlap the other calls
# BoNT A protease = blocks Botulinum neurotoxin A light chain protease; multiplex microsphere protease substrate cleavage, flow cytometry; inhibition, % at 10 µM; 0.17% of 360,000 active; AID 588499
# Hits are given with their value; 0 = inactive; ? = inconclusive; - = not tested or not shown. Rule as the data show it, unless noted: active = inhibition above about 30%; inconclusive = no clear call, values can overlap the other calls; inactive = below that.
SMILES,BoNT F protease,SARS 3CLpro inh,BJeLR lethal,Anthrax LF inh2,Autofluor counter,BoNT A protease
COC(=O)C1=C(C(=O)c2ccccc2)C(c2cccs2)n2nnnc2N1 (stereo not given),0,0,0,0,0,0
O=C(COc1cccc(Br)c1)Nc1ccc(N2CCOCC2)cc1N1CCOCC1,0,-,-,0,0,0
Clc1ccc(-c2nc3ccccc3[nH]2)cn1,0,0,0,0,0,0
CC(=O)c1cccc(N(CC(=O)N2CCCCC2)S(C)(=O)=O)c1,0,0,0,0,24555,?
CC(=O)OCc1c(C(F)(F)F)nn(C)c1Oc1ccccc1,0,0,0,0,17428,0
Cn1ccc2c(-c3ccc(C(F)(F)F)cc3)cc3c(c21)C1CCC3O1 (stereo not given),0,-,-,0,0,0
CCOC(=O)N1CCN(C(=O)C2CC(c3cc(OC)ccc3OC)=NO2)CC1 (stereo not given),0,0,-,0,23965,?
O=C(OCC#CCSc1nc2ccccc2s1)c1ccco1,0,0,0,0,19554,0
CCCCn1c(N)c(N(CC)C(=O)c2cccs2)c(=O)[nH]c1=O,0,-,-,0,0,0
Cc1cccc(CN2C(=O)c3ccccc3Sc3ccc(C(=O)O)cc32)c1,0,0,0,0,0,0
CCC(=O)c1cc2c(C)cc(=O)oc2c(C)c1OC,0,0,0,0,22529,0
CCC1(C)Cc2ccccc2-c2nc(NCCO)n(-c3ccc(C)cc3)c(=O)c21 (stereo not given),0,0,0,0,0,0
O=C(NNC(=O)c1c(F)cccc1F)c1ccccc1-n1cccc1,0,0,0,0,0,0
CC(C)c1ccc(CN(C(=O)c2cc3ccccc3oc2=O)C2CCS(=O)(=O)C2)cc1 (stereo not given),0,0,0,0,21498,?
CCOC(=O)C1CCCN1C(=O)C1(NC(C)=O)CCCC1 (stereo not given),0,-,-,0,0,0
Cc1cc(C(=O)N/N=C/c2c(C)nn(-c3ccccc3)c2C)n[nH]1,-,0,0,-,-,-
COc1ccc(OCC(=O)N(Cc2sccc2C)C2CCS(=O)(=O)C2)cc1 (stereo not given),0,0,0,0,0,0
CSc1nc(N)nc(SCC(=O)C23CC4CC(CC(C4)C2)C3)c1C#N,0,0,0,0,19688,0
Cc1nn(-c2ccccc2)c(C)c1C1C(C#N)=C(N)Oc2n[nH]c(C)c21 (stereo not given),36,0,0,0,0,0
CCCCCOc1ccc(Br)cc1/C(C)=N/NC1=NCCN1,?,0,81,0,0,0
CS(=O)(=O)Nc1ccc(C(=O)N2CCN(c3ccccc3)CC2)cc1,0,0,0,0,22316,0
Cc1[nH][nH]c(=O)c1C=NCc1cccc(C(F)(F)F)c1,0,0,0,0,0,0
COc1ccc(CCNC(=O)CC2Nc3cc(C)c(C)cc3NC2=O)cc1OC (stereo not given),0,0,0,0,0,0
Cn1c(SCc2cccc(Br)c2)nnc1-c1ccccn1,?,0,0,0,0,0
COc1cc(O)c2c(=O)c(-c3ccc(O[C@@H]4O[C@H](CO)[C@@H](O)[C@H](O)[C@H]4O)cc3)coc2c1,0,0,0,0,0,0
SMILES,BoNT F protease,SARS 3CLpro inh,BJeLR lethal,Anthrax LF inh2,Autofluor counter,BoNT A protease
COc1ccc(NC(=O)CSc2nnc(-c3cccnc3)o2)c(OC)c1,0,-,0,0,?,0
CN(Cc1cccc(C(F)(F)F)c1)C(=O)[C@H]1O[C@@H](n2ccc(N)nc2=O)[C@H](O)[C@@H]1O,0,-,-,0,0,0
O=C1CCCc2oc3ccc(O)cc3c21,0,0,0,0,0,0
CS(=O)(=O)N1CCN(C(=O)c2ccccc2)C1,0,0,0,0,16660,0
COc1cccc(NC(=O)c2cc3ccccc3cc2OC)c1,?,0,0,0,0,0
COc1cc(NC(=O)c2cccs2)c(OC)cc1NC(=O)CCn1nnc2ccccc21,0,0,0,0,0,0
Cc1ccc(C(C)C)cc1S(=O)(=O)Nc1cccnc1,?,0,0,0,0,0
CCCCn1nnnc1NCc1cc(OC)c(OC)cc1OC,0,0,0,0,16650,0
CC(=O)Nc1ccc(C(=O)NNC(=O)CCc2ccccc2)cc1,0,0,0,0,23567,0
CC(C)=CCSc1nnc([C@@H](NC(=O)OC(C)(C)C)C(C)C)o1,0,0,0,0,22591,?
CCCN1CCN(C(=O)Nc2ccc(C(=O)OCC)cc2)CC1,0,0,0,0,20252,0
Nc1cc(=O)[nH]c2ncnn12,0,-,-,0,0,0
O=C(Cn1c(=O)[nH]c2ccsc2c1=O)NC1CCCCCC1,0,0,0,0,23444,?
Cc1ccc(-c2cc(=O)[nH][nH]2)c(C)c1,0,0,0,0,22424,0
COc1ccccc1/C=C/C(=O)c1c2c(c(C)[nH]c1=O)CCCC2,0,0,-,0,21882,?
CCN(CC(=O)Nc1c(F)cccc1F)C(=O)c1ccc2ncsc2c1,0,-,0,0,49356,0
Cc1cc(C)nc(NS(=O)(=O)c2ccc(N)cc2)n1,0,0,0,0,0,0
CCCn1nnnc1NCc1ccc(N2CCCC2)cc1,0,0,0,0,17311,0
Cc1snc(S(=O)(=O)Cc2c(Cl)cccc2Cl)c1C#N,0,0,0,0,25224,0
O=C(CSc1nc(C2CC2)nc2ccccc12)N1c2ccccc2Sc2ccc(C(F)(F)F)cc21,0,0,0,0,21370,0
CN(C)c1ccc(-c2nn3c(-c4ccc(Cl)cc4)nnc3s2)cc1,-,0,0,-,-,-
Cc1nc(NCc2ccccc2)[nH]c(=O)c1CCC(C)C,0,0,0,0,24000,0
CNc1c([N+](=O)[O-])cnn1-c1ccccc1Cl,0,0,0,0,23635,0
COc1ccccc1CCC(=O)OCC(=O)NC1CC1,0,-,0,0,0,0
CN1C(=O)N2CN(C3CCCCC3)CN3C(=O)N(C)C1C23 (stereo not given),0,0,0,0,0,0
SMILES,BoNT F protease,SARS 3CLpro inh,BJeLR lethal,Anthrax LF inh2,Autofluor counter,BoNT A protease
O=C(c1cc2sccc2n1Cc1ccc(F)cc1)N1CCN(c2nc3ccccc3s2)CC1,0,0,0,0,0,0
COc1ccccc1-c1nc(COc2ccc(Cl)cc2Cl)no1,?,0,0,0,0,0
Cn1cnc(S(=O)(=O)Nc2cc(-c3ccc(Cl)cc3)nn2C)c1,0,0,0,?,0,0
NC(=O)c1cnn2c(C(F)(F)F)cc(-c3ccc(F)cc3)nc12,0,0,0,0,22634,0
O=C(c1ccc(Br)cc1)c1cc(-c2ccccn2)c(N2CCOCC2)s1,0,0,0,0,19199,?
COCCn1c(Cc2ccccc2)nnc1SCC(=O)N(C)C,0,0,0,0,21939,0
CCOC(=O)CCc1ccc(NC(=O)/C=C/c2ccc([N+](=O)[O-])o2)cc1,0,-,-,0,0,0
COc1cccc(N2CCN(Cc3cccc(Cl)c3)CC2)c1,0,0,0,0,24340,?
O=C(C1CC1)N1CCC(C(O)(c2ccccc2)c2ccccc2)CC1,0,0,0,0,21864,?
